Compound activity as filed in PubChem.
Gal4-VP16 FLuc: VP16 counterscreen qHTS for inhibitors of ROR gamma transcriptional activity; Drosophila S2 Gal4-VP16 UAS-luciferase, luminescence, 20 h; Potency, µM (doses to about 53.6 µM), inactives show at the top dose activity, negative = inhibition, actives largely listed as inhibitors; 310,000 compounds, 3.5% hits;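 note: Gal4-VP16 expression switched on by copper sulfate through the metallothionein promoter; nearly all actives have a fitted effect of over 50% in size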
TDP1 cell CPT: qHTS for Inhibitors of human tyrosyl-DNA phosphodiesterase 1 (TDP1): qHTS in cells in presence of CPT. chicken DT40 Tdp1-/-;hTDP1 cells + 20 nM CPT, ATP luminescence, 48 h. 420,000 compounds, 12% hits. Potency, µM (top dose mostly 46.2 µM), for inactives: top-dose activity change, negative = growth inhibition, most hits filed as inhibitors; note: nearly all actives have a fitted effect of over 55% in size
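Cell growth measured by CellTiter-Glo luminescence after a minimum 48 h, 37 C compound exposure with 20 nM CPT in Tdp1-knockout DT40 cells stably expressing hTDP1, seeded 400/well; qHTS titration format.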
ELG1 repair inh: qHTS screen for small molecules that inhibit ELG1-dependent DNA repair in human embryonic kidney (HEK293T) cells expressing luciferase-tagged ELG1; HEK293T ELG1-luciferase reporter, luminescence, 16 h; DNA damage induced by 5-fluorouridine; Potency, µM (highest dose often 46.1 µM), inactives show at the top dose activity change, negative = inhibition, most hits filed as inhibitors; 330,000 compounds, 2.3% hits; AID 504467, 2011; note: nearly all actives have a fitted effect of over 55% in size
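Step one: seed 2,000 cells per well. Step two: pin-transfer compound or DMSO alongside 5-fluorouridine. Step three: incubate 16 hr, 37 °C, 5% CO2. Step four: add ONE-Glo, wait 30 min, read luminescence.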
TDP1 cell noCPT: qHTS for Inhibitors of human tyrosyl-DNA phosphodiesterase 1 (TDP1): qHTS in cells in absence of CPT; DT40 Tdp1-/- hTDP1 cells, no CPT, ATP luminescence, 48 h; Potency, µM (series often up to 46.2 µM), inactives show at the top dose activity change, negative = growth inhibition, usual class: inhibitors; 420,000 compounds, 15% hits; AID 686978, 2013; note: nearly all actives have a fitted effect of over 55% in size
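No-CPT arm: Tdp1-/-;hTDP1 DT40 cells (400/well) plus compounds, incubated ≥48 hr at 37 °C. Readout CellTiter-Glo luminescence.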
12-LOX inh: Primary qHTS assay for inhibitors of human arachidonate 12S-lipoxygenase (ALOX12): Round 2; Polyunsaturated fatty acid lipoxygenase ALOX12 (Homo sapiens), P18054; purified 12hLO, xylenol orange hydroperoxide absorbance; Potency, µM (series often up to 108 µM), inactives show at the highest dose activity change, negative = inhibition, actives largely listed as inhibitors; 580,000 compounds, 1.1% hits
Target sequence (P18054 whole entry, looked up): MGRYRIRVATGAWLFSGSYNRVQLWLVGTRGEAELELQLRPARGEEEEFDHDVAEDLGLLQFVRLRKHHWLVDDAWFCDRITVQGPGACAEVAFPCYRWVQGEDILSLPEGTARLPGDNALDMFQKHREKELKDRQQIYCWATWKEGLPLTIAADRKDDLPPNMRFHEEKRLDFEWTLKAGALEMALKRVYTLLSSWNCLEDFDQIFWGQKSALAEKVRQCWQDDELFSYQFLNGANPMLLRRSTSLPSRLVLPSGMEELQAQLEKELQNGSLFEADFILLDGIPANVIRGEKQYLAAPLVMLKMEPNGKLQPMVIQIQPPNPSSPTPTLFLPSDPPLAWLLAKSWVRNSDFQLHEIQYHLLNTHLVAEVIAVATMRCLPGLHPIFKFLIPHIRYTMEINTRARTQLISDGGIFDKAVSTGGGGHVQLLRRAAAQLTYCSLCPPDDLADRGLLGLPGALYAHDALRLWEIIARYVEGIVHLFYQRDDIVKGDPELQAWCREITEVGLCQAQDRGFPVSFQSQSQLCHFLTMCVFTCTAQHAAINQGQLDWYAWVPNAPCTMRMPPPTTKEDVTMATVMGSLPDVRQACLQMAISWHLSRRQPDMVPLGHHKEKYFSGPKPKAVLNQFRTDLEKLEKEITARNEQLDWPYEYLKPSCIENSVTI
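Purified human 12hLO (150 nM final) in 25 mM Hepes, 0.01% Triton X-100, pH 7.0 was preincubated 15 min at room temperature with compound. Then 40 uM arachidonic acid was added, 30 min. Hydroperoxide was read by Fe-XO absorbance ratio 573/405 nm.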
RORgamma inh: qHTS for inhibitors of ROR gamma transcriptional activity | 310,000 compounds, 5.4% hits | Nuclear receptor ROR-gamma (Mus musculus), P51450 | Drosophila S2 Gal4-RORgamma UAS-luciferase reporter, 20 h | Potency, µM (series often up to 53.6 µM), inactives show top-dose activity change, negative = inhibition, usual class: inhibitors; note: nearly all actives have a fitted effect of over 60% in size
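ROR gamma transcriptional activity was tracked as Gal4-UAS luciferase output in stably transfected Drosophila Schneider cells, with compound added 1 hr before 700 uM copper sulfate induction and a 20 hr ambient-temperature incubation.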
The depositor's hits bear a star; i = inactive; ? = inconclusive; / = no result given; [ ] = remark or other dose. Only some compounds are listed: those with a hit (about 15% of all), similar ones and a draw of the others. Calls come from the whole dose curve; as a rule, active = well fitted curve in the direction sought with a large enough effect; inconclusive = small, poorly fitted or top-dose-only effect, or another doubt; inactive = no such curve, though single readings can be large; an effect the other way counts as inactive or inconclusive. % is set by controls: 0 for no effect and ±100 for the full control effect; potency is the fitted concentration of half-maximal effect.

SMILES	Gal4-VP16 FLuc	TDP1 cell CPT	ELG1 repair inh	TDP1 cell noCPT	12-LOX inh	RORgamma inh
COC(=O)c1c(C)[nH]c(C(=O)C(C)OC(=O)c2cc(C)oc2C)c1C (stereo not drawn)	/	?	-6.8%	16.4µM*	-12.1%	/
C/C(=N/NC(=O)OC(C)(C)C)c1ccccc1Cl	/	/	/	/	48.8%	/
Cc1ccc2nc(-c3ccc(NC(=O)COc4ccccc4C(C)(C)C)cc3)sc2c1	/	-29.9%	/	?	-12.0%	/
CCc1ccc2[nH]c(=O)c(CN(CCN(CC)CC)C(=O)NC3CCCCC3)cc2c1	0.7%	14.6µM*	1.1%	25.9µM*	357.4%	20.9%
O=C(COC(=O)CC1CC2CCC1C2)Nc1ccc(Cl)c(S(=O)(=O)N2CCOCC2)c1 (stereo not drawn)	/	16.4µM*	-29.8%	?	-1.2%	/
CN(CC(=O)Nc1c(Cl)cccc1Cl)C(=O)c1cc(-c2cccs2)nn1-c1ccccc1	/	?	-17.5%	?	2.6%	/
Cn1cnnc1CC1CCN(C(=O)c2ccccc2F)CC1	/	/	/	/	27.0%	/
C[n+]1ccc(/C=C/c2ccc(F)cc2)c2ccccc21	/	8.91µM*	/	12.6µM*	/	/
O=C(NN=C1CCCCC1)c1ccncc1	/	/	/	/	1.4%	/
COc1cc2c(cc1OC)C(C1C(=O)CC(C)(C)CC1=O)N(C(=O)CCl)CC2 (stereo not drawn)	0.9%	-73.8%	5.6%	-90.2%	?	-4.1%
CN(CC1CCOCC1)S(=O)(=O)c1ccc2c(c1)CCCC2	/	/	/	/	39.3%	/
CCOc1ccc(NC(=O)Cc2coc3ccc(C)cc23)cc1	/	16.4µM*	/	20.6µM*	-11.2%	/
O=C(/C=C/c1cccs1)Nc1ccncc1	-3.9%	-7.9%	?	?	14.1%	17.1%
COc1cc(CNCCc2ccc(S(N)(=O)=O)cc2)ccc1OCc1ccc(Cl)cc1	-13.2%	23.1µM*	-13.2%	?	39.8µM*	-42.0%
CCn1cc(CN2CCC(C(=O)Nc3cccc(-c4cccc(F)c4)c3)CC2)cn1	-4.8%	-23.8%	5.2%	?	0.0%	-0.3%
O=C(/C=C/c1ccc2c(c1)OCCCO2)c1ccc2ccccc2c1O	-5.1%	?	?	11.6µM*	-8.3%	-15.0%
Fc1ccc(OC2CN(Cc3cccc4ccccc34)C2)c(F)c1	/	/	/	/	-0.1%[6.33 µM]	/
COc1ccc(N2C(=O)C(C)(C)C2c2c(O)ccc3ccccc23)cc1 (stereo not drawn)	0.2%	20.6µM*	-2.8%	16.4µM*	?	-2.3%
COc1cc(O)c(C(CCN2CCN(c3ccccc3)CC2)c2ccc3c(c2)OCO3)c(OC)c1 (stereo not drawn)	-4.2%	23.1µM*	-17.8%	16.4µM*	-21.1%	-18.7%
CCOC(=O)C(=O)N1c2ccccc2C(N(C(=O)C(=O)OCC)c2ccccc2)CC1C (stereo not drawn)	-0.1%	-6.2%	2.4%	?	?	29.2%
CC(C)(C)c1nnc(NC(=O)CCS(=O)(=O)c2ccccc2)s1	-18.2%	7.31µM*	6.3%	23.1µM*	-23.9%	-7.3%
COc1ccc(C(=O)N/N=C(\N)c2cc3ccccc3oc2=O)cc1	?	?	10.6%	?	-14.4%	0.891µM*
NC(=O)c1ccc2c(c1)S(=O)(=O)c1ccccc1C2=O	-1.5%	-26.1%	0.0%	16.4µM*	i	6.1%
O=C1[C@H]2[C@@H](C(=O)N1c1cccc3ccccc13)C1(C(=O)c3ccccc3C1=O)N1CCC[C@@H]21	20µM*	-19.3%	8.3%	-26.3%	0.0%	-80.2%
CCOC(=O)[C@]12CCC=C1N(Cc1cccc3ccccc13)C(=O)[C@H](CC(=O)NCCC(C)C)C2	/	23.1µM*	/	20.6µM*	2.9%	/
SMILES	Gal4-VP16 FLuc	TDP1 cell CPT	ELG1 repair inh	TDP1 cell noCPT	12-LOX inh	RORgamma inh
CCOC(=O)C1=C(C)Nc2sc(C(=O)c3ccc(C)cc3)c(N)c2C1c1ccc(C(=O)OC)cc1 (stereo not drawn)	-10.5%	?	?	?	?	-4.6%
CC(C#N)On1c(SC(C)C#N)nc2ccccc2c1=O (stereo not drawn)	2.8%	-2.7%	0.0%	-1.8%	0.0%	-3.3%
COC(=O)c1ccc(CNC(=O)C2CCC(=O)N(CCc3ccccn3)C2)cc1 (stereo not drawn)	/	24.9%	/	-2.6%	1.0%	/
OCCNc1nc2ccccc2nc1NCCO	2.2%	-16.2%	11.9%	-5.8%	159.6%	22.4%
O=[N+]([O-])c1ccc(-c2ccc(/C=N/c3c(-c4ccco4)nc4ccccn34)o2)cc1	9.1%	20.6µM*	?	7.31µM*	-28.4%	-1.3%
O=c1c2sc3ccccc3c2[nH]c(=S)n1CCN1CCOCC1	-1.1%[10 µM]	14.4%	?	5.3%	?	-21.4%
O=C(C=Cc1cccc(Cl)c1)c1ccccc1	/	14.6µM*	/	23.1µM*	-9.0%	/
Cc1cccc(-c2nc(CSCC(=O)N3CCN(c4cccc(C)c4C)CC3)c(C)o2)c1	/	18.4µM*	/	?	-13.4%	/
CN(CCC#N)C(=S)NC(=O)c1ccc(S(=O)(=O)N2CCOCC2)cc1	?	6.8%	7.4%	5.0%	20.2%	5.01µM*
CN(Cc1ccc(Cl)cc1Cl)C(=O)C1CSC2(C)CCC(=O)N12 (stereo not drawn)	/	13µM*	/	16.4µM*	0.2%	/
COCC1CCN(Cc2nc(-c3ccc4c(c3)OCO4)no2)C1 (stereo not drawn)	-4.8%	3.2%	?	-12.2%	2.3%	1.1%
COc1ccc(-c2oc3cc(O)c(OC)c(O)c3c(=O)c2OC)cc1	22.7%	10.3µM*	11.8%	13µM*	8.5%	?
Oc1cccc2[nH]ncc12	/	/	/	/	-21.0%	/
Cc1ccc(S(=O)(=O)N2CCC(=O)N([C@H](COCc3ccc(Cl)cc3Cl)Cc3ccccc3)CC2)cc1	/	?	/	23.1µM*	?	/
CC(C)(C)Nc1ncnc2sc(-c3ccccc3)cc12	-13.2%	25.9µM*	?	23.1µM*	0.0%	27.7%
COc1cn(-c2ccccc2)nc1C(=O)OCC(=O)NC1CCCC1	/	/	/	/	-21.2%	/
COc1ccc(N2CCN(C(=O)COc3ncnc4ccccc34)CC2)cc1	1.6%	0.8%	28.0%	-27.3%	65.7%	15.8%
CCC1C(=O)n2nc(-c3ccccc3)cc2N=C1C (stereo not drawn)	-19.3%	8.2µM*	?	10µM*	8.8%[57.4 µM]	-6.4%
